# Test results as given in ChEMBL document CHEMBL3988442, “University of Dundee, Small-Polar-MMV Screening Library” (2021).
# Molecular target: AMP-activated protein kinase, AMPK (Homo sapiens) (UniProt P54646+O43741+P54619+Q9UGJ0+Q9Y478+Q13131+Q9UGI9)
# Assay: AMP-dependent Kinase enzyme assay. An in vitro enzyme assay that detects ADP turnover that is directly proportional to AMPK activity. This uses naive AMPK that is activated during the assay with MK-8722
# Type: functional
# Parameters: scale not given: direction of the effect not stated beside the values
# Settings: 30 µM
row,Compound,Percent Effect [%]
1,O=c1[nH]nc(C2CC2)n1-c1cccc(Cl)c1,-10.6
2,Cc1nc(C(C)C)sc1C(C)N(C)C(=O)c1ccc(=O)n(C)n1 (centres undefined),-6.04
3,Cc1cc(NCCc2c(C)n[nH]c2C)nc(-c2cccnc2)n1,-4.66
4,O=C(CN1CCCC(c2ccn[nH]2)C1)N1CCCc2ccccc21 (centres undefined),-2.2
5,CC1(C)OC(=O)N(CC(=O)N2CCC(c3ccccc3Cl)C2)C1=O (centres undefined),8.7
6,CC(C#N)NS(=O)(=O)c1cccc(C(C)C)c1 (centres undefined),0.482
7,CC(C)CCc1noc(C[S+]([O-])CC(=O)NCc2ccccc2)n1 (centres undefined),-1.86
8,Cc1onc(-c2ccncc2)c1C(=O)NC1CCCOC1 (centres undefined),-0.537
9,Cc1c(NC(=O)CN(C)S(C)(=O)=O)cccc1OC1CCCC1,-0.429
10,Cn1cc(CN2CCOC(Cc3cccc(F)c3)C2)cn1 (centres undefined),4.61
11,Cc1c(Br)cccc1NC(=O)N(C)CCO,-2.37
12,Cc1cnn(C2CCCN(C(=O)c3cc(-c4cccs4)n[nH]3)C2)c1 (centres undefined),-1.86
13,Cc1cc(C)nc(NC2CCN(CCOC(C)C)CC2)n1,7.53
14,CCc1nnc2n1CCN(c1nc(C)cc(N(C)C)n1)C2,-7.79
15,Cn1cc(NC(=O)Cc2ccccc2Br)cc1C(N)=O,3.12
16,COc1cccc(CCC(=O)Nc2cnc3c(c2)c(C)nn3C)c1OC,5
17,CC(=O)Cn1c(C)cc(=O)c2cc(F)ccc21,10.5
18,CC1(C)Cc2nc(C(C)(C)C)ncc2C(NC(=O)C2(N)CC2)C1 (centres undefined),-16.9
19,CC(C)Cc1noc(CN(C)C2CCCC2)n1,10.7
20,CC(C)n1cnnc1SCCN(C)c1ccccc1,8.44

row,Compound,Percent Effect [%]
1,CCC(=O)N(c1ccc(C(=O)OC)cc1C)C(C)C,-4.13
2,CCOC(=O)C1(NCC(=O)Nc2cc(C)ccc2OC)CCCC1,0.781
3,CNC(=O)COC(=O)c1ccn(-c2ccc(Cl)c(Cl)c2)n1,1.87
4,Cc1ccc(CNS(=O)(=O)CCCC#N)cc1F,7.39
5,O=C(OCC1CCCN1)c1cccc(NC(=O)c2ccco2)c1 (centres undefined),-4.3
6,Cc1ccc(OCc2occc2C(=O)N2CCOC(C(=O)O)C2)cc1 (centres undefined),2.93
7,c1ccc(CN2CCN(C3CCOC4(CCOCC4)C3)CC2)nc1 (centres undefined),-0.926
8,Cc1ccc(N(CCC#N)C(=O)CCc2cscn2)cc1C,-7.79
9,Cc1ccc2nc(CN3CCCCC3CCN3CCOCC3)cn2c1 (centres undefined),6.28
10,CC(C)[C@@H]1CN(C(=O)CN(C)Cc2ccccc2)C[C@H]1C(=O)O,2.94
11,CSCC(C)(O)CNS(=O)(=O)c1cccc(C)c1 (centres undefined),-0.713
12,COc1ccc2c(c1)OCC(CNC1CCc3ncnn3C1)=C2 (centres undefined),7.82
13,NC(=O)c1cccc(-c2cnc(C3CCCNC3)cn2)c1 (centres undefined),12.6
14,COc1ccc(NC(=O)N2CCC(CSC)C2)cc1C (centres undefined),-6.6
15,CN(Cc1ccc(F)cc1)Cc1cc2c(cc1Br)OCCO2,-2.13
16,CSc1nccc(N2CCC(NCc3nc(C)cc(C)n3)CC2)n1,7.66
17,Cc1cccc(OC2CCN(Cc3ncc[nH]3)CC2)c1,-0.938
18,NC(=O)C1(Cc2ccccc2-c2cncnc2)CCCNC1 (centres undefined),3.1
19,NCc1ccnc(Oc2ccc(F)cc2)c1,14.1
